Measurements published in PubChem BioAssay AID504725 (Broad Institute, 2011).
Results with a measured potency or affinity are listed apart. Calls of active or inactive are those of the source. No rule for the calls is given here.

target: KSHV LANA C-terminal domain (residues 932-1162) binding to LBS DNA (UniProt O40947); assay: KSHV LANA DNA-binding disruption – biochemical, fluorescence polarization, cherry-picked samples, dose response (AID 504725); conditions: MBP-C-LANA / FAM-LBS DNA fluorescence polarization, percent change from plate compound-well median; series mostly up to 35 µM

outcome, inactive:
NNC(=S)Nc1ccc(S(=O)(=O)N2CCOCC2)cc1, CCOC(=O)c1sc(NC(=O)CSC(=S)N2CCN(C)CC2)nc1C, CCOC(=O)C1(Cc2cccc(F)c2)CCN(Cc2c(C)nn(CC)c2C)CC1, Cc1nnc2sc(-c3csc4c3CCCC4)nn12, O=C1c2ccccc2C(Nc2ccc3c(c2)OCCO3)N1Cc1ccc2c(c1)OCO2 (configuration not stated), CC(C)N(Cc1ccccc1)C(=O)Cn1c(=O)cnc2ccccc21, Cc1ccc(N(C)C(=O)C2CCCN2S(=O)(=O)c2ccc3c(c2)n(C)c(=O)c(=O)n3C)cc1 (configuration not stated), NNC(=O)CC1=NNC(=O)C1, NC(=O)C1=NOC(CNc2ncc(C(F)(F)F)cc2Cl)C1 (configuration not stated), COC(=O)c1cccc(COC(=O)c2ccccc2NC(=O)c2ccco2)c1, CCOC(=O)c1ccc[n+](CC(=O)c2ccc(OC)cc2)c1, Cc1ccccc1NC(=S)NC(C)CCc1ccccc1 (configuration not stated), Cn1c(Cl)c(C(=O)Nc2ccc(Cl)cc2)c2ccccc21, O=C(CCNc1ccc(Cc2ccncc2)cc1)c1cccc([N+](=O)[O-])c1, CCc1sc(C(=O)NNC(=O)CNC(=O)c2ccccc2F)cc1C, O=C(N/N=C/c1ccc(N2CCOCC2)cc1)c1ccccn1, CCCCn1nc(CC(=O)O)c2ccccc2c1=O, Cc1nnc(NC(=O)CN2C(=O)NC3(CCCC3)C2=O)s1, N#C/C(=C\c1ccc(-c2ccccc2[N+](=O)[O-])o1)C(N)=O, COc1cc(C(=S)N2CCN(c3cccc(Cl)c3)CC2)ccc1O, O=C(NC1(O)C(=O)c2ccccc2C1=O)c1c(Cl)cccc1Cl, Cc1ccc(N2CC(C(=O)Nc3nnc(SCC(=O)Nc4nc(C)cs4)s3)CC2=O)cc1 (configuration not stated), C=CCN1C(=O)/C(=c2\sc3nc(=O)c(Cc4ccccc4Cl)nn3c2=O)c2ccccc21, C=CCNC(=O)c1cn(CC)c2cc(N3CCN(C(=O)c4ccco4)CC3)c(F)cc2c1=O, O=C(O)C1C2C=CC(CC2)C1C(=O)O (configuration not stated), O=C1c2ccccc2C(=O)N1Cc1ccc2c(c1)OCO2, Nc1ccccc1C(=O)N1O[C@@H]2C=C[C@H]1CC2, Cc1c(C)n(CCC(=O)O)c2ccccc12, CC(/C=C1\SC(=S)N(CCCC(=O)Nc2ccc(C(=O)O)cc2)C1=O)=C\c1ccccc1, Cc1ccc(NC(=O)CN(C)C(=O)c2nn(C)c(=O)c3ccccc23)cc1, COc1ccc(NS(=O)(=O)c2cccc3ccccc23)cc1, CC(C)CC(=O)Nc1nnc(CSCc2ccc(F)cc2)s1, CC(C)(C)OC(=O)C[C@@H]1C/C=C\C[C@H](CC(=O)N(CCO)Cc2ccccc2)C(=O)N[C@@H](c2ccccc2)COC1=O, Nc1ccc(-c2nc3ccc(C(=O)O)cc3s2)cc1, Brc1c(CSc2nncc3ccccc23)nc2ccccn12, O=C(NCCCO)c1ccc2nc(-c3ccco3)c(-c3ccco3)nc2c1, NNc1nnc2c3cc(F)ccc3n(Cc3ccccc3)c2n1
